These results are taken from the supplement of paper PMC11417369.

± gives the standard deviation of the averaged measurements. The full ranking holds about 25,000 sequences; the median of “ln(normalized median fluorescence intensity)” is about 7.9, and the highest 2% start at about 11. The list comes from a sample in which the highest values are over-represented; it also holds similar and randomly drawn sequences.

This assay concerns PfAP2-I AP2 domain 3 (GST-tagged). As to the kind of experiment: gcPBM binding intensity (ln(normalized median fluorescence intensity)); higher = stronger DNA binding. The essentials: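 Binding intensity is the highest Masliner-normalised natural-log median intensity over replicate spots in either probe orientation. To obtain it, GST-tagged P. falciparum DNA-binding domains made in E. coli were incubated for 1 h on an Agilent 4 × 180k array of primer-extended double-stranded 36-bp intergenic genomic probes plus negative controls. Detection used Alexa488 anti-GST antibody with scanning at 488 nm.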
As for “TATTTTAAAGAGAAAACATGCATTATATAGAACATT [TGCATGCA_site328]”, the “gcPBM binding intensity (ln)” value was found to be 7.93 ± 1.
“TTGTTATGTTTTATTTGTACGTAGGTTTCTATCAAA [XGTACX_site7636]”: the “gcPBM binding intensity (ln)” value is 8.12 ± 0.35.
Consider “TTTTGTACAAAAATAATGCACACTATATCAAGTTTT [CACACA_site3595]”, for which the “gcPBM binding intensity (ln)” value amounted to 11 ± 0.51.
With “AAACAAAAAATATATACACACTAAACATAAAAAAAA [CACACA_site4185]”, the “gcPBM binding intensity (ln)” value worked out at 7.81 ± 0.65.
For “AATTTTTTTTTTTTTTTTTTTTATATATGTGTGTGT [XGTACX_negctrl_site129]”, the “gcPBM binding intensity (ln)” value stood at 7.59 ± 0.28.
For “TTTGTTTTTCATAGTGCACACATAACCAAAAATAGT [CACACA_site9030]”, the “gcPBM binding intensity (ln)” value was determined as 11.3 ± 0.46.
The figure for “GTATTTATAATACGGCGTACATAAAAAAAAAAAAAA [XGTACX_site3705]” is 8.14 ± 0.45; for “TTTTTTATTTAAAGTAGTACTTTTTAGAAAACAAAA [XGTACX_site6759]” it is 7.68 ± 0.29.
For “AATATAATATAATGCACACATAAAACAAAAAAAAAA [CACACA_site3012]”, the “gcPBM binding intensity (ln)” value is 11 ± 0.86.
Regarding “ATGTTTGAGCCTAAGGTGCATATAAAAATATATGTG [GTGCAC_site9690]”, the “gcPBM binding intensity (ln)” value was found to be 11 ± 0.66.
Regarding “TTATTCATATTATCATGTACTTATATATATTGTCAT [XGTACX_site2231]”, the “gcPBM binding intensity (ln)” value amounted to 7.72 ± 0.55.
Then “TAAATGAAAATATGTACACACTTGAAAACTTTTATG [CACACA_site7388]”, with 7.84 ± 0.45.
Turning to “TCTTTCCTTATTAAAACACACAAATACATTATTTAA [CACACA_site2147]”, the “gcPBM binding intensity (ln)” value was determined as 7.84 ± 0.46.
With “CGTATATCACCAACTAGTACATATAAATAAATAAAT [XGTACX_site8837]”, the “gcPBM binding intensity (ln)” value was 7.92 ± 0.5.
Consider “ATCAACATTACATTTAGTACACATATATTTCTATGT [XGTACX_site4436]”, for which the “gcPBM binding intensity (ln)” value was 8.16 ± 0.36.
Take “TATAAGTTGATATATACACACATATATAAATATGTA [CACACA_site7526]”: the “gcPBM binding intensity (ln)” value was determined as 7.4 ± 0.4.
As for “AATTATTGTGAAGGGAAAACAAAAAAGTTTATAATT [CACACA_negctrl_site1337]”, the “gcPBM binding intensity (ln)” value worked out at 8.01 ± 0.72.
For the sequence “TGTGTATATAAATAATGTACATATATATTTTTTTAT [XGTACX_site7341]”, the “gcPBM binding intensity (ln)” value was 7.79 ± 0.22.
In the case of TTATACAGGACAATAGTGCACATAAATATATGTATA, the “gcPBM binding intensity (ln)” value was found to be 11.2 ± 0.51.
Turning to “ATAGATATACATATCACACATATATATATATATATA [CACACA_site4985]”, the “gcPBM binding intensity (ln)” value was 9.19 ± 0.65.
Consider TTACGCTGCTATATAGTGCACATAATATATGACCTG, for which the “gcPBM binding intensity (ln)” value is 11 ± 0.24.
For TAATTAATTTATTAGTTGCACTGTACCATTAGAGTA, the “gcPBM binding intensity (ln)” value is 9 ± 0.11.
Turning to CAATATATTATATGGGTGCAAACCACATATAAATAA, the “gcPBM binding intensity (ln)” value is 10.1 ± 0.33.
“ATAATAAAATAAATCACACATAATATAATGTAATAT [CACACA_site6144]”: the “gcPBM binding intensity (ln)” value amounted to 7.54 ± 0.54.
Then “TTTTTTTTTTTTGTAATACACACCACTATATGTTAT [CACACA_site1844]”, with 8.15 ± 0.73; and “AAATAATTTATATGTAGTACATGTTGTAGATAATTT [XGTACX_site1031]”, with 8.16 ± 0.28.
As for “ATATTACAAATATAATGTACAAAATATAAATATGCA [XGTACX_site8106]”, the “gcPBM binding intensity (ln)” value stood at 7.62 ± 0.3.
On to “TTTTTCATTTAGCTTTTACACACTATATATTATTGA [CACACA_site7888]”, for which the “gcPBM binding intensity (ln)” value is 7.94 ± 0.86.
On to “TATGAAAAAATATATACACACATAATAAAGGTATAT [CACACA_site3737]”, for which the “gcPBM binding intensity (ln)” value came to 7.73 ± 0.59.
Take “TATATATTAATATTTACACACATGCGCACCCATAAA [CACACA_site2410]”: the “gcPBM binding intensity (ln)” value is 9.86 ± 0.57.
The figure for “TTATTTTTGTTTTGAAGTACAAAAAAATATATTCTT [XGTACX_site6416]” is 7.63 ± 0.34; for “ATTTTTAATATTATTACACACACTAATAAAAAAAAA [CACACA_site8265]” it is 7.96 ± 0.27.
“AGAGGAAAAATAAAAGGAAAAAAGAAAATAATATTG [CACACA_negctrl_site852]”: the “gcPBM binding intensity (ln)” value turned out to be 7.45 ± 0.73.
The figure for “ATATATATTTTTTAAACACACACATAAATATTTGTG [CACACA_site8936]” is 7.97 ± 0.38; for “CCTTTTGGATGAAAGTGTACAGGTGAGAAAAATTCC [XGTACX_site3358]” it is 8.07 ± 0.54; for “GTCAAATTTTTGTGCACACATATATAGTTATTATTA [CACACA_site2241]” it is 11.2 ± 0.23.
With “TTTCTAGTTACAAGAGTGCATAATATATAAAAATAA [GTGCAC_site9874]”, the “gcPBM binding intensity (ln)” value was determined as 10.9 ± 0.56.
Take “AAATAAAAATTAAAAAAATAGAAACGAATTGAATGC [TGCATGCA_negctrl_site365]”: the “gcPBM binding intensity (ln)” value worked out at 7.83 ± 0.64.
On to “ATATATATATATATTTGTACATAATATATATATGCA [XGTACX_site1795]”, for which the “gcPBM binding intensity (ln)” value was determined as 9.28 ± 0.48.
Take “AGACATAAGATAATTACACACAATACATCCCTATAT [CACACA_site2227]”: the “gcPBM binding intensity (ln)” value stood at 7.76 ± 0.57.
Turning to “ATATATTTATTTTGTGCACACAACGCAAACCTTTTA [CACACA_site3508]”, the “gcPBM binding intensity (ln)” value stood at 10.98 ± 0.092.
Consider “AAATATTTATAGGTTTGTACTTATAAATAAAAAAAA [XGTACX_site7360]”, for which the “gcPBM binding intensity (ln)” value was found to be 7.83 ± 0.41.
For “ACTATTAAGAATAAAGAAATATGTAATTGTATTTAA [CACACA_negctrl_site516]”, the “gcPBM binding intensity (ln)” value is 7.43 ± 0.59.
As to “ATATAATATAACAATACGCACACGTATACAAAAAAA [CACACA_site3151]”, the “gcPBM binding intensity (ln)” value turned out to be 8.36 ± 0.41.
As to “AATATAAAATAATGCACACATAAACAAAAAATCAAA [CACACA_site1371]”, the “gcPBM binding intensity (ln)” value was determined as 10.9 ± 0.88.
With “TTTTAATATATAGAGTAACAAATTTGTCTATTAATA [CACACA_negctrl_site1495]”, the “gcPBM binding intensity (ln)” value was 7.5 ± 0.58.
“ACAAAACTCTTTAATTGTACAAATATAATATAAAAA [XGTACX_site5690]”: the “gcPBM binding intensity (ln)” value amounted to 7.74 ± 0.63.
Take “AGTAATAGTTTGTGCACACTCAAGTATATCATATAT [CACACA_site4034]”: the “gcPBM binding intensity (ln)” value came to 10.9 ± 0.24.
Consider “GTGTTAAATTTTTGAACATGCAAGTTTTATTATTGA [TGCATGCA_site478]”, for which the “gcPBM binding intensity (ln)” value worked out at 7.58 ± 0.56.
Turning to “TAGGCGTTTAATAAAAGTACCCACACATATATTATT [XGTACX_site1932]”, the “gcPBM binding intensity (ln)” value amounted to 7.68 ± 0.49.
On to “ATTAAATTAAAATAATGTACTTAATACTTTTGCTTA [XGTACX_site8404]”, for which the “gcPBM binding intensity (ln)” value is 7.39 ± 0.39.
“ATGAGTGCACAAATATATATATATATATATATATAT [CACACA_negctrl_site404]”: the “gcPBM binding intensity (ln)” value turned out to be 11 ± 0.56.
Regarding “AAAAATAAAAGGTGTGCACACAAAAATATATATATA [CACACA_site8507]”, the “gcPBM binding intensity (ln)” value was 9.74 ± 0.26.
Turning to “ATATATTATATTTAAGTGCATTAATTAAAATGCTTA [GTGCAC_site9403]”, the “gcPBM binding intensity (ln)” value amounted to 11.1 ± 0.73.
On to “TACATTTTACTTGTTACACACATATAAAATTAACCA [CACACA_site2922]”, for which the “gcPBM binding intensity (ln)” value is 7.82 ± 0.5.
Regarding “ATAAAAAAATTAAATACATGCACATATACACATACA [TGCATGCA_site129]”, the “gcPBM binding intensity (ln)” value worked out at 8.17 ± 0.38.
The figure for “AAAGCACCCATGCACACACACAAAGGAAAAGAAAAA [CACACA_site6249]” is 8.32 ± 0.38.
